In PubChem BioAssay (Tox21):
Values without a mark were called inactive. Results filed as inconclusive are left out. A call without a number means that no potency is given here. The source made the active and inactive calls. Unless noted, calls come from the whole dose curve; as a rule, active = well fitted curve in the direction sought with a large enough effect in the repeat runs; inconclusive = weak or mixed curves; inactive = no such curve, though single readings can be large; an effect the other way counts as inactive or inconclusive.

Experiments:
[1] = qHTS assay to identify small molecule antagonists of the TGF-beta/Smad signaling pathway - cell viability counter screen (AID 1346824); note: nearly all actives have a fitted effect of over 50% in size
Outline: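 SBE-bla HEK 293T cells, incubated overnight, then compound plus 0.25 ng/mL TGF-beta1 (stock added) for 5 hr at 37 C. Viability was read in the same wells by CellTiter-Glo luminescence after 30 min at room temperature.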

[2] = qHTS assay to identify small molecule agonists of the TGF-beta/Smad signaling pathway - cell viability counter screen (AID 1346829); note: top concentration of the series differs between compounds; nearly all actives have a fitted effect of over 45% in size
Outline: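 CellTiter-Glo luminescence readout; SBE-bla HEK 293T cells, overnight plating, compound 5 hr at 37 C/5% CO2, then bla substrate 2 hr RT, then CellTiter-Glo 30 min RT.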

[3] = qHTS assay to identify small molecule agonists of the TGF-beta/Smad signaling pathway (AID 1346859; active = well fitted activation curve with a large enough effect in the signal ratio in the repeat runs, not every such curve was filed as active; the % refers to the signal ratio; note: series mostly up to about 77 µM)
Outline: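 SBE-bla HEK 293T, 4,000 cells/well, plated o/n; cpd in DMSO, 5 hr, 37 C/5% CO2; B/G FRET substrate 2 hr RT; ex 405, em 460/530 nm.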

[4] = molecular target: Thyrotropin-releasing hormone receptor (Homo sapiens) (UniProt P34981); test: qHTS assay to identify small molecule antagonists of the thyrotropin-releasing hormone receptor (TRHR) signaling pathway (AID 1346877; active = well fitted inhibition curve with a large enough effect in the repeat runs, not every such curve was filed as active; note: series mostly up to about 51 µM)
Outline: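 TRHR-expressing HEK293 cells loaded with calcium dye for 2 h at 37 C; compounds pre-incubated 5 min at room temperature before TRH challenge at 1 nM final. Intracellular calcium fluorescence read kinetically for 3 min; 15 concentrations in triplicate.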

[5] = molecular target: Thyrotropin-releasing hormone receptor (Homo sapiens) (UniProt P34981); test: qHTS assay to identify small molecule agonists of the thyrotropin-releasing hormone receptor (TRHR) signaling pathway (AID 1346891; calls by dose curve; note: series mostly up to about 58 µM)
Outline: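 Intracellular calcium rise, read as fluorescence every second for 3 min, served as the agonist signal in dye-loaded HEK293 cells expressing TRHR; each compound ran at 15 concentrations in triplicate.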

[6] = Human pregnane X receptor (PXR) small molecule agonists, qHTS cell viability counter screen (AID 1346977); note: nearly all actives have a fitted effect of over 50% in size
Outline: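 PXR-Luc HepG2, 2,000 cells/well, 5% charcoal-stripped FBS; 5hr settle; cpd 24hr, 37C/5% CO2; CellTiter-Fluor at 23hr, read 1hr later (fluorescence).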

[7] = Caspase-3/7 induction in HepG2 cells by small molecules, qHTS assay (AID 1346978); note: nearly all actives have a fitted effect of over 15% in size; note: potency is the fitted concentration of half-maximal effect
Outline: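 Wild-type HepG2 cells, 2,000/well, settled 5 hr at 37 C and 5% CO2, then compound-treated for 17 hr; caspase-3/7 activity read by luminescent Caspase-Glo 3/7 after 30 min at room temperature.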

[8] = Caspase-3/7 induction in CHO-K1 cells by small molecules, qHTS cell viability counter screen (AID 1346979); note: nearly all actives have a fitted effect of over 35% in size; note: potency is the fitted concentration of half-maximal effect
Outline: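 Cells (CHO-K1, wild type) are plated at 1,500 per well and incubated 5hr. Test compounds in DMSO are then pinned in, followed by 16hr at 37C and 5% CO2. Viability is read by CellTiter-Fluor fluorescence after 1hr.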

[9] = Caspase-3/7 induction in CHO-K1 cells by small molecules, qHTS assay (AID 1346980); note: nearly all actives have a fitted effect of over 15% in size
Outline: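 Wild-type CHO-K1 cells exposed to compounds for 17hr at 37 C, 5% CO2. Caspase-3/7 activity then measured by Caspase-Glo 3/7 luminescence after 30min at room temperature.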

[10] = Caspase-3/7 induction in HepG2 cells by small molecules, qHTS cell viability counter screen (AID 1346981); note: series mostly up to about 92 µM; nearly all actives have a fitted effect of over 30% in size
Outline: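 Wild-type HepG2 cells, 2,000/well, settled 5 hr at 37 C, 5% CO2 before compound addition. Viability read by CellTiter-Fluor fluorescence, reagent added after 16 hr compound exposure, then 1 hr at 37C, in the same wells as the caspase read.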

Thyrotropin-releasing hormone receptor (Homo sapiens), sequence (P34981 whole entry, looked up): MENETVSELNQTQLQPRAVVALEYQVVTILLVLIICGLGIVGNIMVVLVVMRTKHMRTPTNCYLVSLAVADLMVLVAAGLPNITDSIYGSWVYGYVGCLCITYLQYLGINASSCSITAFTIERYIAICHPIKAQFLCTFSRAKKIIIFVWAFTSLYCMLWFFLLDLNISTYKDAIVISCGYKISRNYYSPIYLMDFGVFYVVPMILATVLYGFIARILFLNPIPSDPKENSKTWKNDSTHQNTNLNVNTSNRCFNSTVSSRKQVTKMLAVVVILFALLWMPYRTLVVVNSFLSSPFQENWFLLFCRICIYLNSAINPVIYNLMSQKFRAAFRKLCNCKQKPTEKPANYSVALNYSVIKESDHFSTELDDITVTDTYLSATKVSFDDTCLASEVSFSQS

C/C=C/C(=O)C1=C(C)C=CCC1(C)C
Potency [1]: inactive
Potency [2]: inactive
outcome [3]: inactive
Potency [4]: inactive
Potency [5]: inactive
Potency [6]: inactive
Potency [7]: inactive
Potency [8]: inactive
Potency [9]: inactive
Potency [10]: inactive

CCCCCCCCCCCCS(=O)(=O)Cl
viability change, negative = cytotoxic [1]: -0.792% [at 15.8 µM]
activity change, negative = cytotoxicity [2]: 19.7% [at 15.8 µM]
activation [3]: 8.04% [at 15.8 µM]
activity, negative = inhibition [4]: -4.31% [at 10.5 µM]
activation [5]: 0.0016% [at 11.8 µM]
activity change, negative = cytotoxicity [6]: 2.87% [at 19 µM]
caspase activation [7]: -0.157% [at 19 µM]
activity change, negative = cytotoxicity [8]: 5.87% [at 19 µM]
caspase-3/7 activation [9]: -1.07% [at 19 µM]
activity change, negative = cytotoxicity [10]: 3.84% [at 19 µM]

CCOc1ccc([N+](=O)[O-])cc1
Potency [1]: inactive
Potency [2]: inactive
outcome [3]: inactive
Potency [4]: inactive
Potency [5]: inactive
Potency [6]: inactive
Potency [7]: 55.3 µM (active)
Potency [9]: inactive

CCCC(C)C=O (stereo unspecified)
Potency [1]: inactive
Potency [2]: inactive
outcome [3]: inactive
Potency [4]: inactive
Potency [5]: inactive
Potency [6]: inactive
Potency [7]: inactive
Potency [8]: inactive
Potency [9]: inactive
Potency [10]: inactive

CCN(CCC#N)c1ccc(N=Nc2ccc([N+](=O)[O-])cc2)cc1
Potency [1]: inactive
Potency [2]: inactive
outcome [3]: inactive
Potency [4]: inactive
Potency [5]: inactive
Potency [6]: inactive
Potency [7]: inactive
Potency [8]: inactive
Potency [9]: inactive
Potency [10]: inactive

CCc1cccc(C)c1N(C(=O)C(=O)O)C(C)COC (stereo unspecified)
Potency [1]: inactive
Potency [2]: inactive
outcome [3]: inactive
Potency [4]: inactive
Potency [5]: inactive
Potency [6]: inactive
Potency [7]: inactive
Potency [8]: inactive
Potency [9]: inactive
Potency [10]: inactive

NCc1ccco1
Potency [1]: inactive
Potency [2]: inactive
outcome [3]: inactive
Potency [4]: inactive
Potency [5]: inactive
Potency [6]: inactive
Potency [7]: inactive
Potency [8]: inactive
Potency [9]: inactive
Potency [10]: inactive

O=C(NCc1ncc(C(F)(F)F)cc1Cl)c1c(Cl)cccc1Cl
Potency [1]: inactive
Potency [2]: inactive
outcome [3]: inactive
Potency [4]: inactive
Potency [5]: inactive
Potency [6]: inactive
Potency [7]: 19.3 µM (active)
Potency [8]: inactive
Potency [10]: inactive

Nc1ccc(Oc2cccc(Oc3ccc(N)cc3)c2)cc1
Potency [1]: inactive
Potency [2]: inactive
outcome [3]: inactive
Potency [4]: inactive
Potency [5]: inactive
Potency [6]: inactive
Potency [7]: inactive
Potency [8]: inactive
Potency [9]: inactive
Potency [10]: inactive

NC(=O)C1CO1 (stereo unspecified)
Potency [1]: inactive
Potency [2]: inactive
outcome [3]: inactive
Potency [4]: inactive
Potency [5]: inactive
Potency [6]: inactive
Potency [7]: inactive
Potency [8]: inactive
Potency [9]: inactive
Potency [10]: inactive

Cc1ccc2sc3cccc(C)c3c2c1
Potency [1]: inactive
Potency [2]: inactive
outcome [3]: inactive
Potency [4]: inactive
Potency [5]: inactive
Potency [6]: inactive
Potency [7]: inactive
Potency [8]: inactive
Potency [9]: inactive
Potency [10]: inactive

[Cl][Dy]([Cl])[Cl]
Potency [1]: inactive
Potency [2]: inactive
outcome [3]: inactive
Potency [4]: inactive
Potency [5]: inactive
Potency [6]: inactive
Potency [7]: inactive
Potency [8]: inactive
Potency [9]: inactive
Potency [10]: inactive

C1=CCCC1
Potency [1]: inactive
Potency [2]: inactive
outcome [3]: inactive
Potency [4]: inactive
Potency [5]: inactive
Potency [6]: inactive
Potency [7]: inactive
Potency [8]: inactive
Potency [9]: inactive
Potency [10]: inactive

SC1CCCCC1
Potency [1]: inactive
Potency [2]: inactive
outcome [3]: inactive
Potency [4]: inactive
Potency [5]: inactive
Potency [6]: inactive
Potency [7]: inactive
Potency [8]: inactive
Potency [9]: inactive
Potency [10]: inactive

O=C(c1ccccc1)c1ccc(Cl)cc1
Potency [1]: inactive
Potency [2]: inactive
outcome [3]: inactive
Potency [4]: inactive
Potency [5]: inactive
Potency [6]: inactive
Potency [7]: inactive
Potency [8]: 61.1 µM (active)
Potency [9]: inactive
Potency [10]: inactive

CCC(O)CO (stereo unspecified)
Potency [1]: inactive
Potency [2]: inactive
outcome [3]: inactive
Potency [4]: inactive
Potency [5]: inactive
Potency [6]: inactive
Potency [7]: inactive
Potency [8]: inactive
Potency [9]: inactive
Potency [10]: inactive

N#Cc1ccc(C/C(=N/NC(=O)Nc2ccc(OC(F)(F)F)cc2)c2cccc(C(F)(F)F)c2)cc1
Potency [1]: inactive
Potency [2]: inactive
outcome [3]: inactive
Potency [4]: inactive
Potency [5]: inactive
Potency [6]: inactive
Potency [7]: inactive
Potency [9]: inactive
Potency [10]: inactive

CCOc1nc(F)cc2nc(S(=O)(=O)Nc3c(Cl)cccc3C(=O)OC)nn12
Potency [1]: inactive
Potency [2]: inactive
outcome [3]: inactive
Potency [4]: inactive
Potency [5]: inactive
Potency [6]: inactive
Potency [7]: inactive
Potency [8]: inactive
Potency [9]: inactive
Potency [10]: inactive

CCOC(=O)C1=NN(c2ccc(Cl)cc2Cl)C(C)(C(=O)OCC)C1 (stereo unspecified)
Potency [1]: inactive
Potency [2]: inactive
outcome [3]: inactive
Potency [4]: inactive
Potency [5]: inactive
Potency [6]: inactive
Potency [7]: inactive
Potency [8]: inactive
Potency [9]: inactive
Potency [10]: inactive

C/C(=N\[Si](C)(C)C)O[Si](C)(C)C
Potency [1]: inactive
Potency [2]: inactive
outcome [3]: inactive
Potency [4]: inactive
Potency [5]: inactive
Potency [6]: inactive
Potency [7]: inactive
Potency [8]: inactive
Potency [9]: inactive
Potency [10]: inactive

c1ccc2occc2c1
Potency [1]: inactive
Potency [2]: inactive
outcome [3]: inactive
Potency [4]: inactive
Potency [5]: inactive
Potency [6]: inactive
Potency [7]: inactive
Potency [8]: inactive
Potency [9]: inactive
Potency [10]: inactive
